Laboratory results published in the supplement of paper PMC6555819.

Columns and labels:
Test in all cases: PBM binding z-score (relative to random genomic background probes); higher = stronger binding; sequences stand for … in GC…GCGATTGACAGCGTAGAATGAAGG
[1] = tested on: FXR:RXRa (NR concentration 270 nM, RXRa partner concentration 90 nM)
Summary of the method: (§1)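 Binding z-scores take random background probes as their reference. They come from custom Agilent 4×180K protein-binding microarrays incubated 1 h with ligand-free nuclear receptor dimers, with antibodies against each partner (one per run) detecting binding. Scanned fluorescence was regression-normalized.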

[2] = tested on: LXRa:RXRa (NR concentration 270 nM, RXRa partner concentration 90 nM)
Summary of the method: as §1

[3] = tested on: LXRa homodimer (NR concentration 270 nM)
Summary of the method: as §1

[4] = tested on: LXRb:RXRa (NR concentration 270 nM, RXRa partner concentration 90 nM)
Summary of the method: as §1

[5] = tested on: LXRb homodimer (NR concentration 270 nM)
Summary of the method: as §1

[6] = tested on: PPARa:RXRa (NR concentration 270 nM, RXRa partner concentration 90 nM)
Summary of the method: as §1

[7] = tested on: PPARg:RXRa (NR concentration 180 nM, RXRa partner concentration 90 nM)
Summary of the method: as §1

[8] = tested on: PPARg:RXRa 270nM:90nM, anti-RXR (NR concentration 270 nM, RXRa partner concentration 90 nM)
Summary of the method: as §1

[9] = tested on: PPARg:RXRa 30nM:10nM, anti-RXR (NR concentration 30 nM, RXRa partner concentration 10 nM)
Summary of the method: as §1

[10] = tested on: PPARg:RXRa 90nM:30nM, anti-RXR (NR concentration 90 nM, RXRa partner concentration 30 nM)
Summary of the method: as §1

[11] = tested on: PPARg:RXRa DBDmut IVT, anti-RXR (DBD mutation: RXRa K156A/R161A, NR concentration 270 nM, RXRa partner concentration 90 nM)
Summary of the method: as §1

[12] = tested on: PPARg:RXRa IVT, anti-PPARg (NR concentration 270 nM, RXRa partner concentration 90 nM)
Summary of the method: as §1

[13] = tested on: PPARg DBDmut:RXRa IVT, anti-PPARg (DBD mutation: PPARg1 K132A/R137A, NR concentration 270 nM, RXRa partner concentration 90 nM)
Summary of the method: as §1

[14] = tested on: PPARg DBDmut IVT, anti-PPARg (DBD mutation: PPARg1 K132A/R137A, NR concentration 270 nM)
Summary of the method: as §1

[15] = tested on: PPARg homodimer (NR concentration 180 nM)
Summary of the method: as §1

[16] = tested on: PXR:RXRa (NR concentration 270 nM, RXRa partner concentration 90 nM)
Summary of the method: as §1

[17] = tested on: PXR homodimer (NR concentration 270 nM)
Summary of the method: as §1

[18] = tested on: RARa:RXR (NR concentration 270 nM, RXRa partner concentration 90 nM)
Summary of the method: as §1

[19] = tested on: RARa homodimer (NR concentration 270 nM)
Summary of the method: as §1

[20] = tested on: RARb:RXRa (NR concentration 270 nM, RXRa partner concentration 90 nM)
Summary of the method: as §1

Sequence	PBM binding z-score [1]	PBM binding z-score [2]	PBM binding z-score [3]	PBM binding z-score [4]	PBM binding z-score [5]	PBM binding z-score [6]	PBM binding z-score [7]	PBM binding z-score [8]	PBM binding z-score [9]	PBM binding z-score [10]	PBM binding z-score [11]	PBM binding z-score [12]	PBM binding z-score [13]	PBM binding z-score [14]	PBM binding z-score [15]	PBM binding z-score [16]	PBM binding z-score [17]	PBM binding z-score [18]	PBM binding z-score [19]	PBM binding z-score [20]
CGTACTAGGTCATTGACAGGACAGTGAATAGTAA	4.65	3.15	0.997	2.29	0.27	4.07	6.36	5.47	3.06	4.93	7.67	7.54	3.72	3.85	3.05	1.64	0.269	2.54	0.282	3.67
GCTAGCAGGCCATTTGGGTCACTCACTGACGGGC	0.237	-0.137	-0.55	-0.212	-0.64	1.16	0.358	0.596	-0.357	0.202	2.26	2.51	-1.21	-1.1	0.122	0.354	-0.0107	0.762	-0.483	1.45
GCAGACAGGTGAAACGCAGGTAACTGAGGGTGGC	-0.0768	-0.241	-0.455	-0.345	-0.944	0.632	0.492	-0.236	-0.698	-0.467	0.757	0.578	0.338	-0.375	-0.52	-0.257	-0.434	0.257	-0.289	0.65
ATCGAAAGGTCGAGGTAAGTATAGAGAAAGGGAA	3.98	3.46	0.361	2.66	0.336	4.29	2.72	3.32	1.2	2.24	0.0665	1.66	1.14	1.3	1.24	2.31	0.464	3.24	1.21	4.06
CGTCCCAGGTCAGCAGGTCAGTGAAAGCGACGTG	3.56	2.34	0.419	1.95	-0.0332	3.49	2.6	2.88	0.0912	1.51	1.69	2.71	-0.717	-0.861	1.2	2.16	-0.206	3.19	0.0121	4.12
CCTATTAGTTGACCATAAGAGCAACCGAAGCTCG	0.554	0.617	1	0.594	1.16	0.283	0.521	0.101	0.292	-0.0122	0.641	0.0362	0.382	0.759	2.08	0.627	0.992	0.532	2.97	0.667
TCTTGTAGATCAACAGGAGGATAAGAAAGATCGA	0.307	0.0206	-0.000187	0.226	-0.349	0.337	0.379	0.997	2.56	1.61	1.64	0.232	0.62	0.57	0.00545	0.187	0.0396	0.295	-0.0742	-0.284
